Assay outcomes: PubChem, University of Kansas High Throughput Screening Laboratory
Compounds with a hit are over-represented: about 3.5% of the library has one in this group of screens.
Pf apPOL inh = Pf-apPOL inhibitors, biochemical, fluorescence; Plasmodium falciparum apicoplast DNA polymerase (apPOL); Recombinant Pf-apPOL, molecular beacon fluorescence, 1.5 h; inhibition, % at 10 µM; 210,000 compounds, 0.25% hits
mHTT-CaM PPI inh = mutant huntingtin-calmodulin interaction inhibitors – biochemical, AlphaScreen, primary screen; AlphaScreen His-mHTT/GST-CaM binding, luminescence; AID 1671202, 2021; 190,000 compounds, 3.6% hits; inhibition, % at 15 µM; P42858;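 further: 0% = both proteins with DMSO and 100% = one protein alone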
An asterisk follows results filed as active; nt = not tested or not shown; ! = not confirmed by another sample. No stated cut-off is given here; in the data, active means inhibition above about 50%; inactive means the rest.

SMILES | Pf apPOL inh | mHTT-CaM PPI inh
COc1cc(/C=C2\C(=O)NC(=O)N(c3ccc(C)cc3)C2=O)cc(Cl)c1O | 1 | 4
N#CC1=C(N)C(C#N)(C#N)C(c2ccc(O)cc2)C2CCCC=C12 (centres undefined) | -4 | -3
COC(=O)NCCN1CCN(c2ccccc2)CC1 | -3 | -12
O=C1C2CC=C(Cl)CC2C(=O)N1CNc1ccccc1 (centres undefined) | -1 | -1
CC(C)N1C(=O)c2cccnc2Sc2cc(C(=O)N3CCN(C)CC3)ccc21 | 4 | 13
COc1ccc(-c2[nH]nc3c2C2(C(C#N)=C(N)O3)c3ccccc3-c3ccccc32)cc1 | -4 | 79*
OC(CNCCc1ccccc1)Cn1c2ccc(Br)cc2c2cc(Br)ccc21 (centres undefined) | nt | 100*
Cc1cc(C(=O)N(CCN(C)C)c2nc3c(Cl)cccc3s2)no1 | 1 | -16
Cc1ccccc1OCC(=O)N1N=C(c2ccc(Cl)cc2)CC1(O)C(F)(F)F (centres undefined) | 4 | 96*
Cc1c(N=c2scc(-c3ccc(Cl)cc3)n2Cc2ccco2)c(=O)n(-c2ccccc2)n1C | 0 | 60*
CC(C)C(=O)NCc1csc(C2CCN(C(=O)c3ccc(C(C)(C)C)cc3)CC2)n1 | -2 | 25
O=[N+]([O-])c1cccc(Cl)c1N1CCN(c2ccc([N+](=O)[O-])c3cccnc23)CC1 | -5 | 7
CC1c2cccn2CCN1C(=O)Nc1ccc(F)cc1F (centres undefined) | -12 | 10
O=C1C(=C(c2ccccc2)c2ccccc2)C(=O)c2ccccc21 | -11 | 61*
CC(C)CC1C(=O)N(Cc2cn(CCC3OCCO3)nn2)CCS(=O)(=O)N1Cc1ccc(-c2ccc(F)cc2)cc1 (centres undefined) | -7 | 68*
CC(C)CN(CC(C)C)S(=O)(=O)c1ccc(C(=O)Nc2nc(-c3ccccn3)cs2)cc1 | -4 | 52*
Cc1ccc(S(=O)(=O)N=C2C=C(N3CCOCC3)C(=O)c3ccccc32)cc1 | 1 | 84*
CNc1nccc(N2CCC(CC(=O)NCc3cccc(C(F)(F)F)c3)CC2)n1 | 1 | 54*
Cc1cccc(-n2ncc3c(N4CCOCC4)ncnc32)c1 | 0 | 1
CSc1ccccc1-c1nnc(NC(=O)CCOc2ccccc2)o1 | 0 | -2
O=C1OC(c2ccccc2)=C/C1=C/c1ccc(Cl)cc1Cl | 0 | 2
COc1ccc(NC(=O)C2CC(=O)N(c3ccc4c(c3)CCN4C(C)=O)C2)cc1 (centres undefined) | -6 | -7
CCC(=O)N1CCc2ccccc2C1C(=O)N1CCN(c2ccccc2F)CC1 (centres undefined) | 3 | 42
Cc1ccccc1Cn1c(CN2CCC(C(=O)NCc3ccco3)CC2)cc2ccccc21 | 2 | 86*
COc1ccc(NC(=O)Cn2c(=O)n(-c3ccc(C)c(F)c3)c(=O)c3sccc32)cc1Cl | -2 | -4
SMILES | Pf apPOL inh | mHTT-CaM PPI inh
COc1ccc(C(=O)N2CCc3c(nc4cc(-c5ccccc5)[nH]n4c3=O)C2)c(OC)n1 | -1 | 56*
COc1ccc(CNc2ccccc2SC)cc1Br | 1 | -31
CN(C)c1ncncc1N1CCC(C(=O)N2CCN(C3CCCCC3)CC2)CC1 | -13 | 1
CCN1C(=O)C(C)(C(=O)Nc2ccc(OC)c(Cl)c2)Oc2cccnc21 (centres undefined) | 3 | -5
O=C(c1ccccn1)N1CCN(c2[nH]ncc2-c2ccncc2)CC1 | -6 | 1
CC(=O)Nc1ccccc1/C=C/c1ccc2c(C)cc(C)c(O)c2n1 | -5 | 4
O=C1Nc2ccc(Br)cc2/C1=C/c1cccc(Cl)c1 | 3 | 40
CS(=O)(=O)c1cccc(-c2nnc(NC(=O)C3c4ccccc4Oc4ccccc43)o2)c1 | -114 | 99*
Cc1cccc(CNC(=O)c2nn(C)c3c2CN(C(=O)CC2CCCC2)CC3)c1 | -10 | 55*
Cc1ccc(-n2cc(C3CCN(C(=O)c4cccc(C#N)c4)CC3)cn2)cc1 | -7 | 8
Brc1ccc(C2C=C(c3cccs3)Nc3ncnn32)cc1 (centres undefined) | -3 | 17
Cc1cccc(C(=O)N=c2sc(C)cn2CC(=O)N(C)C)c1 | -6 | -5
O=C(NC(Nc1ccc([N+](=O)[O-])cc1)C(Cl)(Cl)Cl)c1cccs1 (centres undefined) | 0 | 34
COc1ccc(C2CCCN2C(=O)c2ccc(C)cc2)cc1 (centres undefined) | 0 | 1
CSc1cccc(NS(=O)(=O)c2ccc(C)c([N+](=O)[O-])c2)c1 | -2 | 13
CCC(=O)NCCc1csc(C2CCN(C(=O)c3ccco3)CC2)n1 | -3 | 3
COc1cccc2cc(C(=O)Nc3nccs3)c(=Nc3cccc(C(F)(F)F)c3)oc12 | -4 | 4
CCc1ccc(S(=O)(=O)NCCC2CCN(C(=O)c3ccccc3)CC2)cc1 | -4 | 39
COC(=O)c1ccc(OCC2c3cc(OC)c(OC)cc3CCN2C(=O)CCCCl)cc1 (centres undefined) | -3 | 12
Cc1ccccc1Nc1nccc(C2CCCN(C(=O)c3ccoc3)C2)n1 (centres undefined) | -4 | 20
Cc1ccc(CC(=O)N2CCc3c(c(COCc4ccccc4F)nn3C)C2)cc1 | -8 | 7
CCOc1cc(C2C(C#N)=C(N)Oc3n[nH]c(-c4ccccc4)c32)ccc1O (centres undefined) | -2 | 28
COc1ccc(-c2ccc(/C=C/c3cc(C(F)(F)F)[nH]c(=O)n3)o2)cc1Cl | 7 | 99*
CC(=O)Nc1ccc(S(=O)(=O)NCCC2CCN(C(=O)c3ccccc3)CC2)cc1 | 0 | 39
COCCN1C(=O)c2ccccc2C(C(=O)N(C)c2ccc(C(C)C)cc2)C1c1ccc(F)cc1 (centres undefined) | -2 | 57*
SMILES | Pf apPOL inh | mHTT-CaM PPI inh
O=c1[nH]c2cc(Cl)c(Cl)cc2nc1CN1CCN(c2ccccc2)CC1 | 6 | 52*
O=C(c1ccco1)N1CCC(OCc2nc(-c3ccncc3)no2)CC1 | -4 | 2
OC[C@@H]1[C@@H](c2ccccc2)C(c2ccc(F)cc2)=NN1c1ccccc1 | -6 | 67*
CCNc1nc(-c2ccccc2)cs1 | -12 | nt
COc1cc(Nc2nc(-c3cc(C)ccc3C)cs2)c(OC)cc1Cl | -1 | 74*
CC1(C)CC(=O)C=C(Nc2ccccc2-c2ccccc2)C1 | -1 | 0
CCCc1cc2c(=O)c(-c3ccc4c(c3)OCCCO4)c(C)oc2cc1OC | -3 | 0
CC1C(c2ccc(N(C)C)cc2)NC(c2ccc(N(C)C)cc2)C(C)C1O (centres undefined) | -9 | 17
Cc1ccccc1OCC(O)CN(C)C (centres undefined) | -7 | 2
Cc1nn(Cc2ccc(F)cc2)c(C)c1NC(=O)c1noc2c1CCCCC2 | -5 | 53*
CC1(C)C(c2nc(-c3ccc(Br)cc3)no2)C1(C)C | nt | -25
O=S(=O)(c1ccc(C2CCCCC2)cc1)N1CCc2nc[nH]c2C1 | 0 | 23
COc1cc(C2c3sc(=O)[nH]c3SC3C4CCC(C4)C23)ccc1O (centres undefined) | 2 | 57*
O=C(Nc1c(Cl)cccc1Cl)C1(c2ccccc2)CCOCC1 | 86* | 2
COc1ccc(-c2nc3cccnc3n2C2CCN(S(=O)(=O)c3cccs3)C2)cc1 (centres undefined) | -4 | 17
O=C(CS(=O)(=O)c1cccs1)Nc1ccc2c(c1)OCCO2 | 6 | -4
COc1ccccc1CC(=O)N1CCCC1c1ccc(C)cc1 (centres undefined) | -2 | -5
